In ChEMBL document CHEMBL4513216, “Probing the Open Global Health Chemical Diversity Library for Multistage-Active Starting Points for Next-Generation Antimalarials” (ACS Infect Dis, 2020):
Out of some 69,000 compounds screened, about 8,600 (12%) showed an effect of 50% or more. The sample holds strong results, similar compounds and a random draw of the others, so the mix is not that of the screen.

Test system: Plasmodium berghei
Assay: Screen against P. berghei liver stage (PbLuc), transformed with Luciferase, at 10uM
Type: functional, HepG2
Conditions: tested at 10 uM

In order of falling INHIBITION:
1. CC(C)n1nc2c(cc1=O)CN(Cc1nc(-c3ccoc3)no1)CC2  77.9%
2. COc1ccc(N2CCN(CC(O)c3cc(C)ccc3C)CC2)cc1 (stereo unspecified)  69.8%
3. COc1cccc(N2CCN(CC(O)c3cc(C)ccc3C)CC2)c1 (stereo unspecified)  67.9%
4. CC(C)c1ncc2c(n1)CN(Cc1nc(-c3cccs3)no1)CC2  65.1%
5. COc1cccc(N2CCN(CC(O)c3cc(C)sc3C)CC2)c1 (stereo unspecified)  63.1%
6. Cn1cc(-c2nc(C3CCN(CC4CC4)CC3)cc3c2ncn3C)cn1  61.5%
7. CCCn1nc2c(cc1=O)CN(Cc1nc(-c3ccoc3)no1)CC2  61.1%
8. CCn1nc2c(cc1=O)CN(Cc1nc(-c3cccs3)no1)CC2  60.5%
9. CC(C)N1CCC(CC(=O)N2CCN(Cc3nccn3C)CC2)CC1  58.5%
10. CCn1ccnc1CN1CCCN(C(=O)c2cccn2C)CC1  56.6%
11. CCN1CCN(CC(O)c2ccc(OC(F)(F)F)cc2)CC1 (stereo unspecified)  56.1%
12. CC(C)n1cnc2c(-c3cccnc3)nc(C3CCNCC3)cc21  55.7%
13. Cn1ccnc1CN1CCCN(C(=O)c2ccc3cc[nH]c3c2)CC1  55.2%
14. CC(Oc1ccccc1)C(=O)N1CCCN(Cc2nccn2C)CC1 (stereo unspecified)  54.4%
15. CCc1ccc(C(O)CN2CCN(c3cccc(OC)c3)CC2)cc1 (stereo unspecified)  54%
16. COc1ccc(-c2nc(C3CCNCC3)cc3c2ncn3C)cc1  53%
17. Fc1cccc(-c2nnn3c2COC(CNCc2ccsc2)C3)c1 (stereo unspecified)  52%
18. CCN1CC(COC(=O)c2cc(C)nn2CC)CC1=O (stereo unspecified)  50.4%
19. Cn1ccnc1CN1CCCN(C(=O)CC(C2CC2)C2CC2)CC1  50.3%
20. Fc1cccc(-c2nnn3c2COC(CNCc2nccs2)C3)c1 (stereo unspecified)  50.3%
21. Cn1cnc2c(-c3cccnc3)nc(C3CCNCC3)cc21  48.4%
22. COCCc1noc(CN2CCc3nn(C(C)C)c(=O)cc3C2)n1  48.2%
23. CN1CCCCC1CCC(=O)NCCCn1nccc1C1CC1 (stereo unspecified)  47.7%
24. Fc1cccc(-c2nnn3c2COCC(CNCc2nccs2)C3)c1 (stereo unspecified)  47.5%
25. CC(C)N1CCC(CC(=O)N2CCC(C(O)c3nccn3C)CC2)CC1 (stereo unspecified)  46.7%
26. CCn1cc(CN2CCN(CC(O)c3cc(C)ccc3C)CC2)c(C)n1 (stereo unspecified)  43.6%
27. CCn1nc2c(cc1=O)CN(Cc1nc(-c3ccoc3)no1)CC2  42.1%
28. COc1ccc(N2CCN(CC(O)c3ccc(C)cc3C)CC2)cc1 (stereo unspecified)  41.6%
29. Cc1ncccc1NC(=O)[C@@H]1CCO[C@@H]2CCN(c3ccccc3)C[C@@H]21  41.4%
30. COc1ccc(/C=C/CN2C[C@@H]3CC[C@H]2CN(S(=O)(=O)N(C)C)C3)cc1  38.6%
31. Cn1cnc2c(-c3ccccc3)nc(C3CCNCC3)cc21  38.5%
32. COc1ccc(OC)c(C(O)CN2CCN(c3cccc(C)c3)CC2)c1 (stereo unspecified)  34.5%
33. CCCN1CCN(CC(O)c2ccc(OC(F)(F)F)cc2)CC1 (stereo unspecified)  33.7%
34. CC(=O)N1CCC(c2cc3c(ncn3C)c(-c3cnn(C)c3)n2)CC1  33.4%
35. CN(C)Cc1ccc(N2CCN(CCOCC(F)(F)F)CC2)nc1  33.4%
36. CCn1ccnc1CN1CCCN(C(=O)c2cc(C)nn2CC)CC1  32.3665%
37. CN(C)CCOc1ccc(N(C)S(=O)(=O)c2cnn(C)c2)cc1  32.3%
38. Cc1cnn(CCNCc2nnc(-c3ccccc3)o2)c1  31.3%
39. O=C1CCC2(CCC(NCc3ccsc3)CC2)N1Cc1ccccc1 (stereo unspecified)  29.7%
40. COc1ccc(-c2ccnc(C3CCNCC3)c2)cc1  29.2%
41. CCN(Cc1nonc1C)C(=O)Cn1nc(C(F)(F)F)cc1C1CC1  28.89%
42. Cc1ncc2c(n1)CN(Cc1nc(-c3cccs3)no1)CC2  28.8%
43. CCc1ncc2c(n1)CN(Cc1nc(-c3cccs3)no1)CC2  28.8%
44. Cn1ccnc1CN1CCCN(C(=O)c2ccc3ccccc3c2)CC1  27.8%
45. Cn1nc2c(cc1=O)CN(Cc1nc(-c3cccs3)no1)CC2  26.1%
46. O=C1CN(C(=O)CCn2c(C(F)(F)F)cc3cccnc32)CCN1  25.6%
47. NC1CCC(NC(=O)c2ccc3nc(-c4ccc(F)cc4)cn3c2)CC1 (stereo unspecified)  24.7%
48. CN(CC(=O)N1CCCC1c1noc(C2CC2)n1)Cc1ccccc1 (stereo unspecified)  23.7%
49. CC(C)N(CC(N)=O)C(=O)CCC(=O)c1ccc(F)cc1F  23.7%
50. COc1cc2nc3n(c(=O)c2cc1OC)CCN(C(=O)C1CCC1)CC3  23.4%
51. COc1cc2nc(C)n(CC(=O)NCC(C)C)c(=O)c2cc1OC  21.5%
52. Cn1ccnc1CN1CCCN(C(=O)c2ccc3[nH]cnc3c2)CC1  21%
53. O=C(C1CC(F)(F)C1)N1C[C@@H]2CN(CC3CCCC3)CCO[C@@H]2C1  20.6%
54. OC(CN1CCCCCCC1)c1ccc(OC(F)(F)F)cc1 (stereo unspecified)  19.2%
55. CC(CC(=O)N1CCCN(Cc2nccn2C)CC1)n1cccc1 (stereo unspecified)  18.9%
56. Cc1ccc(CNCC2Cn3nnc(-c4cccc(F)c4)c3CO2)o1 (stereo unspecified)  18.2%
57. COc1cccc(N2CCN(CC(O)c3ccc(C)cc3)CC2)c1 (stereo unspecified)  17.4%
58. CCN1CC(COC(=O)c2cccc(Br)c2)CC1=O (stereo unspecified)  16.8%
59. CCCOc1cc(CNC(=O)Nc2cccc(C(C)=O)c2)ccn1  16.6%
60. CCn1ccnc1CN1CCCN(C(=O)c2ccnn2C)CC1  16.45%
61. COc1cccc(C(O)CN2CCN(c3cccc(C)c3)CC2)c1 (stereo unspecified)  16%
62. Cn1cc(-c2nc(C3CCN(S(C)(=O)=O)CC3)cc3c2ncn3C)cn1  15.7%
63. CCc1nc(CNc2ccc(C(=O)N3CCSCC3)cc2C)no1  15.5%
64. COc1ccccc1CC(C)CC(=O)N(C)Cc1cc(C)on1 (stereo unspecified)  14.7%
65. Cn1ccnc1CN1CCCN(C(=O)COCC2CC2)CC1  13.3%
66. CN(C)CCN1C[C@@H]2CN(C(=O)C3CCOC3)C[C@@H]2C1=O (stereo partly specified)  12.7%
67. O=C(O)c1cc2c(nc1-c1ccsc1)CCN(C1CCOC1)CC2 (stereo unspecified)  11.3%
68. CCn1nc(C)cc1C(=O)OCC1CC(=O)N(Cc2ccccc2)C1 (stereo unspecified)  10.1%
69. O=C(CC1CC1)NCc1cn2c(n1)CN(CC1CC1)CC2  9.67%
70. OCC1(O)CCCN(Cc2noc(-c3ccccc3)n2)C1 (stereo unspecified)  9.41%
71. CC(OCC1CC1)C(=O)N1CCCN(Cc2nccn2C)CC1 (stereo unspecified)  9.32%
72. Cc1cccc(CC(=O)N2CCCCC2CN)c1 (stereo unspecified)  8.13%
73. CCn1nc2c(cc1=O)CN(Cc1nc(-c3ccsc3)no1)CC2  7.7%
74. O=C(NCC1(Sc2ccccc2)CC1)c1cc[nH]n1  5.15%
75. CN(Cc1noc(C2CC2)n1)C1CCN(Cc2ncc[nH]2)C1 (stereo unspecified)  3.1%
76. Cc1ccc(N2CCN(C(=O)CCc3n[nH]c(C)n3)CC2=O)cc1  2.7%
77. Fc1cccc(-c2nnn3c2COC(CNCc2cccs2)C3)c1 (stereo unspecified)  1.9%
78. CC(C)n1cnc2c(N3CCCC3)nc(C3CCNCC3)cc21  -3.52%
79. Cc1nc2sc(C(=O)N3CCNC(=O)C3)c(C)c2c(=O)[nH]1  -4.35%
80. CSC(C)C(=O)N1CCCN(Cc2nccn2C)CC1 (stereo unspecified)  -5.25%
81. Cn1nc2c(cc1=O)CN(Cc1nc(-c3ccoc3)no1)CC2  -7.16%
82. O=C(COCC(=O)N(c1ccccc1)c1ccccc1)N1CCCC1  -7.27%
83. CCOCCN1CCN(CC(O)c2ccc(OC)cc2)CC1 (stereo unspecified)  -9.39%
84. Cc1cccc(-c2nnn3c2COC(CNCc2nccs2)C3)c1 (stereo unspecified)  -10.2%
85. COCCN1C[C@@H](C)[C@@]2(COCCN(C(=O)c3cccc(C)n3)C2)C1  -10.5%
86. Cn1ccnc1CN1CCCN(C(=O)COC2CCCC2)CC1  -11.4%
87. Cc1ccc(-c2noc(CN3CCc4nn(C)c(=O)cc4C3)n2)cc1  -11.4%
88. c1ncn(CC2CCCN(Cc3csc(-c4ccsc4)n3)C2)n1 (stereo unspecified)  -12.2%
89. CCc1c(C)n(C)c2nc3ccccc3n2c1=O  -13.8%
90. CC(=O)N1CCC(Cc2nccnc2-c2c(C)n[nH]c2C)C1 (stereo unspecified)  -14.1%
91. CCNc1nc2cn(-c3ccc(CC)cc3)c(=O)c-2c[nH]1  -14.245%
92. O=C(c1nc2c(o1)CN(CC1CCC1)C2)N1CCCC1  -15.6%
93. Cc1nn(C2CCCCC2)c2nc(C(C)(C)CN3CCOCC3)[nH]c12  -16.9%
94. CS(=O)(=O)c1cccc(C(N)c2ccccc2)c1 (stereo unspecified)  -19.4%
95. Cc1nc(CN2CCCC(NCc3cnc(C(C)(C)C)s3)C2)no1 (stereo unspecified)  -19.6%
96. CCOCC1CN(Cc2cccnc2)Cc2nn(C)cc21 (stereo unspecified)  -21.4%
97. N#CC1(C(=O)NCc2ccc(F)cc2)CCCC1  -22.1%
98. O=c1c2c[nH]c(N3CCCCC3)nc-2cn1-c1ccc2c(c1)OCO2  -22.9%
99. Cc1nc(-c2ccsc2)ccc1C(=O)NCC(C)N1CCOCC1 (stereo unspecified)  -24.275%
100. CCC(C)(C)c1cc(-c2c(C)nn(CCO)c2C)c(C#N)c(N)n1  -24.6%
101. Cn1cc(C2CCCN2C(=O)c2ccc(OCC3CC3)nc2)cn1 (stereo unspecified)  -27%
102. N#Cc1ccc(F)c(CN2CCCCC2Cn2cccn2)c1 (stereo unspecified)  -36.1%
103. O=S(=O)(CCN1CCN(c2ccccc2O)CC1)c1ccc(Cl)cc1  -36.3%
104. CSC1(CNC(=O)c2cccc(-n3cccn3)c2)CCOCC1  -46.4%
105. COCCN1CCN(CC(O)c2cc(OC)ccc2OC)CC1 (stereo unspecified)  -94.3%
106. COc1ccc(OC)c(C(O)CN2CCN(C3CCCC3)CC2)c1 (stereo unspecified)  -113%
